This is part of a sample that, as a whole, favours compounds with a hit. Of some 79,000 tested, about 15% had one in any assay. A number with no mark means an inactive call. Active and inactive are the calls of the source. Rule as the data show it: active = growth inhibition above about 70%; inactive = the rest.

The values below come from PubChem BioAssay (NCI).

Assay [1] is described as follows: NCI Yeast Anticancer Drug Screen. Data for the rad50 strain (AID 155).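 Also: 0% = growth of vehicle-only cultures of the same strain.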 The following applies: S. cerevisiae rad50 strain growth inhibition; at 50.0 µM; hits give high values. In short, it runs like this: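 A DNA repair-deficient yeast mutant serves as the test organism; compound-induced growth inhibition is calculated against vehicle-treated cells.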
The nature of assay [2]: NCI Yeast Anticancer Drug Screen. Data for the mec2-1 strain (AID 157). The note with it: S. cerevisiae mec2-1 strain, at 50.0 µM, hits give high values. In short, it runs like this: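 Strain: mec2-1 (DNA repair/cell cycle alteration). Compound exposure, then growth measured; inhibition expressed relative to vehicle.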
Assay [3] in a line: NCI Yeast Anticancer Drug Screen. Data for the sgs1 mgt1 strain (AID 161).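 Also: 0% = growth of cultures given vehicle only.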 The note with it: S. cerevisiae sgs1 mgt1 strain, at 50.0 µM, hits give high values. In short, it runs like this: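 Test agents were incubated with a DNA-repair-mutant yeast strain. Growth was then read and compared against vehicle-treated controls.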
Assay [4] in a line: NCI Yeast Anticancer Drug Screen. Data for the cln2 rad14 strain (AID 165).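 Also: 0% = growth equal to vehicle treated cultures.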 The note with it: S. cerevisiae cln2 rad14 strain, at 50.0 µM, hits give high values. The procedure, abridged:
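Compounds are applied to the cln2 rad14 yeast strain, and growth is then compared with that of vehicle-treated cultures to give inhibition.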

A short description of assay [5]: NCI Yeast Anticancer Drug Screen. Data for the bub3 strain (AID 167). The following applies: S. cerevisiae bub3 mutant strain, at 50.0 µM, hits give high values. The procedure, abridged: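 Inhibition values come from growth of compound-treated mutant yeast normalised to vehicle-treated controls.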
A short description of assay [6]: NCI Yeast Anticancer Drug Screen. Data for the mlh1 rad18 strain (AID 175). The following applies: S. cerevisiae mlh1 rad18 strain growth inhibition; at 50.0 µM; hits give high values. The procedure, abridged: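 Read-out is yeast growth inhibition, calculated against vehicle-only controls. The compound was applied to a strain engineered with DNA damage repair alterations.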

Take `CCOC(=O)/C(=C\c1ccccc1Cl)C(C)=O`: the growth inhibition in assay [1] is 99.3% (active); in assay [2], 98.8% (active); in assay [3], 99.5% (active); in assay [4], 98.5% (active); in assay [5], 98.8% (active); in assay [6], 99.5% (active).
Take `C(=N\OCCc1ccccc1)/c1ccccn1`: the growth inhibition in assay [1] was -14.7%; in assay [2], -33.1%; in assay [3] it was -8.95%; in assay [4] it was -25.3%; in assay [5] it was 9.7%; in assay [6] it was 4%.
On to `Cc1ccc(S(=O)(=O)N2CCC(C(=O)O)(c3ccccc3)CC2)cc1`, for which the growth inhibition is -14.9% in assay [1]; -0.9% in assay [2]; -35.4% in assay [3]; -88.5% in assay [4]; -56.2% in assay [5]; -9.45% in assay [6].
Consider `OCC(O)C(O)C(O)[C@H](O)c1nc2ccccc2[nH]1` (stereo partly drawn), for which the growth inhibition in assay [1] was -15.7%; in assay [2], -1.7%; in assay [3], 0.15%; in assay [4], -19.6%; in assay [5], 27.4%; in assay [6] it was 14.8%.
For `Cn1c(=O)c2[nH]c(=S)[nH]c2n(C)c1=O`, the growth inhibition in assay [1] is -5.85%; in assay [2] it was -20.7%; in assay [3], -3%; in assay [4] it was 11.1%; in assay [5], -18.2%; in assay [6] it was -4.75%.
For `COc1ccc(C(O)C(=O)c2nc3ccc([N+](=O)[O-])cc3[nH]c2=O)cc1` (stereo not drawn), the growth inhibition in assay [1] was -16.5%; in assay [2], -49.5%; in assay [3] it was -29.5%; in assay [4] it was -22.1%; in assay [5] it was -36.5%; in assay [6] it was -5.2%.
With `CCOC(=O)C1(C(=O)OCC)CCC(C(OC)OC)C(CC(=O)OC)C1` (stereo not drawn), the growth inhibition in assay [1] was -2.45%; in assay [2], -15.7%; in assay [3], -5.2%; in assay [4], -6.5%; in assay [5], 26.4%; in assay [6], 16.4%.
Turning to `Nc1nc(-c2ccc(F)cc2)cc(-c2cc(-c3ccc(F)cc3)nc(N)n2)n1`, the growth inhibition in assay [1] is -17.1%; in assay [2] it was -2.75%; in assay [3], -20.9%; in assay [4], -2%; in assay [5], -7.15%; in assay [6] it was 2.15%.
`CC(=O)N1Cc2ncnc(N)c2C1`: the growth inhibition in assay [1] is -12.3%; in assay [2], -8.9%; in assay [3], -20.7%; in assay [4], -10.6%; in assay [5], -2.35%; in assay [6], -10.4%.
For `CCOc1ccc(N2C(C#N)c3ccccc3OC2c2ccccc2O)cc1` (stereo not drawn), the growth inhibition in assay [1] was 3.65%; in assay [2], 46.1%; in assay [3], 18.6%; in assay [4], -5.2%; in assay [5] it was 32.5%; in assay [6], 11.6%.
For the molecule `O=C(O)c1cc(-c2cccs2)c(C(=O)O)s1`, the growth inhibition in assay [1] is -4.2%; in assay [2], 5.35%; in assay [3] it was -18.2%; in assay [4], -19.1%; in assay [5], -11.1%; in assay [6], 2.1%.
`CCOC(=O)/C(C#N)=C/c1cc(Br)c(O)c(OC)c1`: the growth inhibition in assay [1] was -12.3%; in assay [2], -22%; in assay [3], 25.4%; in assay [4], -0.8%; in assay [5], 6.25%; in assay [6] it was 10.8%.
Regarding `O=C1CCCc2ccc3c(c21)CC1(Cc2ccccc2C1)C3`, the growth inhibition in assay [1] was -7.05%; in assay [2], -40.2%; in assay [3], 8.65%; in assay [4], -6%; in assay [5], 4.05%; in assay [6], -5.8%.
For `OCCN1CCN(C2=Nc3cccnc3Nc3cscc32)CC1`, the growth inhibition in assay [1] was -41.2%; in assay [2], -1.15%; in assay [3] it was -22.6%; in assay [4], -9.75%; in assay [5], -5.05%; in assay [6], -8.75%.
Regarding `OC(c1cccc(Cl)c1)C(Cl)Cl` (stereo not drawn), the growth inhibition was -2.55% in assay [1]; -9.45% in assay [2]; -22% in assay [3]; -4.15% in assay [4]; -14.5% in assay [5]; 1.95% in assay [6].
As to `CC(C)[C@H]1CC[C@@](C)(C(=O)O)C1`, the growth inhibition in assay [1] is 12.4%; in assay [2], 7.5%; in assay [3], 15.2%; in assay [4] it was 5.8%; in assay [5] it was 23.4%; in assay [6], 16.4%.
Consider `CC(CC(=O)Nc1ccccc1)C(=O)O` (stereo not drawn), for which the growth inhibition is 7.85% in assay [1]; -7.1% in assay [2]; -10.8% in assay [3]; -26.4% in assay [4]; 5.55% in assay [5]; 2.55% in assay [6].
`O=C1/C(=C/c2ccc3c(c2)OCO3)CC/C1=C\c1ccc2c(c1)OCO2`: the growth inhibition in assay [1] was -10.2%; in assay [2], 5.35%; in assay [3], -19.7%; in assay [4], -55.6%; in assay [5] it was -13.7%; in assay [6], -26.9%.
Take `COc1cc(C2c3cc4c(cc3C(OC(=O)C[n+]3ccccc3)C3COC(=O)C23)OCO4)cc(OC)c1OC` (stereo not drawn): the growth inhibition in assay [1] is 28.7%; in assay [2] it was -9.15%; in assay [3], 1.7%; in assay [4], -4.75%; in assay [5], 18.8%; in assay [6], 16.5%.
As for `CC(=O)c1cc2c(cc1C)CCCC2(C)C`, the growth inhibition in assay [1] is 0.95%; in assay [2] it was -3.8%; in assay [3], -2.4%; in assay [4], -1.5%; in assay [5], 4.4%; in assay [6] it was 1.35%.
For the molecule `COC(=O)CCC(=O)CN1C(=O)c2ccccc2C1=O`, the growth inhibition was 14.8% in assay [1]; 9.1% in assay [2]; 4% in assay [3]; 11.5% in assay [4]; 14.1% in assay [5]; 1.5% in assay [6].
Regarding `CN(NC(=O)c1ccccc1)C(=O)c1ccccc1`, the growth inhibition was 15.6% in assay [1]; 7.4% in assay [2]; 11.6% in assay [3]; -15% in assay [4]; 6.05% in assay [5]; 3.75% in assay [6].
Take `C/C(NN(C)C)=C(\C#N)C(=O)/C=C/c1cccs1`: the growth inhibition in assay [1] was 25.2%; in assay [2] it was 1.75%; in assay [3] it was 38.5%; in assay [4], 25.9%; in assay [5], 18.1%; in assay [6], 18.8%.
Turning to `Clc1nc(Cl)c2ncn(C3CCCCO3)c2n1` (stereo not drawn), the growth inhibition in assay [1] is 26.4%; in assay [2], 26.1%; in assay [3], 5.05%; in assay [4], 4.6%; in assay [5], 38.2%; in assay [6], 14.3%.
`CC(=O)Oc1cccc(/C=C/C(=O)O)c1`: the growth inhibition in assay [1] is 19%; in assay [2], 29.3%; in assay [3], 22.9%; in assay [4], 3.75%; in assay [5] it was 39.6%; in assay [6], 18.9%.
With `COc1ccc(CCl)c(C)c1OC`, the growth inhibition in assay [1] was 32.7%; in assay [2], 5.75%; in assay [3], 18.9%; in assay [4], 2.75%; in assay [5], 16.1%; in assay [6] it was -10.7%.
Consider `Nc1nc2ncn(COC(CO)CO)c2c(=O)[nH]1`, for which the growth inhibition in assay [1] was 7%; in assay [2], 6.9%; in assay [3], -2.3%; in assay [4], 18.6%; in assay [5], 0.85%; in assay [6], 20.1%.
With `Cc1c[nH]c(=O)n(CC(=O)C2(O)CCC3C4CCC5=CC(=O)CCC5(C)C4CCC32C)c1=O` (stereo not drawn), the growth inhibition in assay [1] is 5.25%; in assay [2], -4.45%; in assay [3], -10.9%; in assay [4] it was 13.2%; in assay [5], -0.55%; in assay [6] it was -1.35%.
Regarding `NC(=O)C(=O)N/N=C1/c2ccccc2CC1C1(O)C(=O)Nc2c(Cl)cc(Cl)cc21` (stereo not drawn), the growth inhibition is 50.4% in assay [1]; 30.9% in assay [2]; 38.5% in assay [3]; 16.6% in assay [4]; 3.55% in assay [5]; 44.2% in assay [6].
On to `CC(=O)OCCCC(C)Nc1ccnc2cc(Cl)ccc12` (stereo not drawn), for which the growth inhibition was -8.15% in assay [1]; -8.95% in assay [2]; -2.35% in assay [3]; 19.9% in assay [4]; -7.9% in assay [5]; 11.3% in assay [6].
With `Cc1cc(C)c2[nH]c(=O)c(C)c(C)c2c1Br`, the growth inhibition is -0.5% in assay [1]; 5.55% in assay [2]; -7.2% in assay [3]; -16.6% in assay [4]; -1.3% in assay [5]; -0.25% in assay [6].
As to `O=C1OC(c2ccccc2Cl)Sc2ccccc21` (stereo not drawn), the growth inhibition was -3.25% in assay [1]; 25.1% in assay [2]; 20.1% in assay [3]; -30.7% in assay [4]; 55.8% in assay [5]; 32.8% in assay [6].
Regarding `CC(=O)N1CC(C)(C)c2c(C)c(O)c(C)c(C)c21`, the growth inhibition is -16.1% in assay [1]; -22.3% in assay [2]; -15.4% in assay [3]; 17.1% in assay [4]; 8.45% in assay [5]; 0.3% in assay [6].
As to `Nc1n[n+]([O-])c2cc([N+](=O)[O-])ccc2[n+]1[O-]`, the growth inhibition in assay [1] is 85.1% (active); in assay [2], 87.9% (active); in assay [3] it was 84.7% (active); in assay [4], 79.7% (active); in assay [5], 75.9% (active); in assay [6], 68%.
In the case of `CCOC(=O)CCC(NC(=O)c1ccc([N+](=O)[O-])cc1)C(=O)OCC` (stereo not drawn), the growth inhibition is 29.6% in assay [1]; -32.3% in assay [2]; -7.3% in assay [3]; -86.5% in assay [4]; 7.7% in assay [5]; 26.1% in assay [6].
`COc1cc(NCCCCCNC(C)C)c2nccc(C)c2c1`: the growth inhibition is 42.2% in assay [1]; 43.1% in assay [2]; 56.6% in assay [3]; 28.6% in assay [4]; 27.9% in assay [5]; 50.5% in assay [6].
`CC1CN(C(=O)C2CCCN(CCc3ccccc3)C2)CC(C)O1` (stereo not drawn): the growth inhibition is 25.4% in assay [1]; 2.65% in assay [2]; 52.7% in assay [3]; 14.8% in assay [4]; 2% in assay [5]; 22.7% in assay [6].
Take `O=S(NOCc1ccccc1)c1ccccc1` (stereo not drawn): the growth inhibition in assay [1] was 13.3%; in assay [2] it was 24.2%; in assay [3], 3.95%; in assay [4], -31.8%; in assay [5] it was -6%; in assay [6] it was 9.75%.
